In PubChem BioAssay AID624297 (National Center for Advancing Translational Sciences (NCATS), 2012) one finds Potency and re-replication activation data, which are given here for 100 compounds.

Among all 340,000 compounds or so, about 6,200 (1.8%) were called active. Where a call stands in place of a potency, no number is given. Another 10% or so got no clear call; they are omitted. The sample holds actives, similar compounds and a random draw of the others, so the mix is not that of the screen. Values without a mark were called inactive. Calls come from the whole dose curve; as a rule, active = well fitted activation curve with a large enough effect; inconclusive = small, poorly fitted or top-dose-only effect; inactive = no such curve, though single readings can be large or run the other way.
Potency is the fitted concentration of half-maximal effect.

This assay in a line: A quantitative high throughput screen for small molecules that induce DNA re-replication in SW480 colon adenocarcinoma cells. Note: nearly all actives have a fitted effect of over 55% in size. Particulars: Hoechst DNA content imaging, 48 h; series mostly up to 46.1 µM. An outline of the steps:
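SW480 cells exposed to compounds for 48 hr at 37 C, 5% CO2, then Hoechst-stained 40 min. Nuclear DNA content imaged by fluorescence scanning (405 nm excitation, 500-530 nm emission); re-replication scored as increased high-intensity nuclei.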
For the compound `Cc1ccc(S(=O)(=O)/N=C(/Nc2ccc3[nH]c(=O)[nH]c3c2)c2ccccc2)cc1`, the Potency entry was “inactive”.

On to `CC(C)(C)C1CCC(=NNC(=O)c2cc(-c3ccccc3)n[nH]2)CC1` (stereo not given), for which the Potency entry is “inactive”.

As to `COCC(=O)N=Nc1c(O)[nH]c2ccccc12`, the Potency entry is “inactive”.

On to `CC(C)(C)C(=O)Nc1cccc(-c2ccc[nH]2)n1`, for which the Potency result was “inactive”.

Regarding `Nc1ccc2c(c1)C(=Cc1cccnc1)c1ccccc1-2`, the Potency result is “inactive”.

Take `Oc1[nH]c2ccccc2c1N=Nc1c(F)c(F)c(F)c(F)c1F`: the Potency result was “inactive”.

On to `Cc1nc2ccc(N)nc2nc1C`, for which the Potency entry was “inactive”.

`O=C(O)c1ccc(Cn2cnc3c(=S)nc[nH]c32)cc1`: the Potency entry is “inactive”.

As for `O=C(OCCOc1ccccc1Cl)c1cc(S(=O)(=O)N2CCCCC2)ccc1N1CCOCC1`, the Potency entry was “inactive”.

Consider `COc1cc(NC(=O)COC(=O)c2ccc([N+](=O)[O-])s2)cc(OC)c1OC`, for which the Potency result was “inactive”.

For the compound `O=C1c2ccccc2C(=O)C1C(=O)C1CC1`, the Potency entry was “inactive”.

As for `Cc1cccc(C)c1NC(=O)C(Cl)C(=O)c1ccccc1` (stereo not given), the Potency is 16.4 µM (active).

With `CCOC(=O)c1c(S(=O)(=O)Nc2cccc(Cl)c2)c(C)n(C)c1C`, the Potency is 8.2 µM (active).

For the compound `CN1C=CC=C/C1=C1\SC(=S)N(Cc2ccccc2)C1=O`, the Potency is 23.1 µM (active).

With `Cc1cc(C)nc(N/N=C/c2ccc([N+](=O)[O-])o2)n1`, the Potency entry is “inactive”.

As to `Cc1cc(C(=O)Nc2nnc(C3CC3)s2)c(C)s1`, the Potency entry was “inactive”.

Turning to `O=C(O)c1ccc([N+](=O)[O-])cc1Sc1ccsc1`, the Potency result was “inactive”.

Regarding `O=C(Nc1nnc(Cc2ccc(Cl)cc2)s1)c1cccnc1`, the Potency is 18.4 µM (active).

As to `COc1ccc2c(C(=O)c3ccc(C)cc3)n(CCC(N)=O)[n+]([O-])c2c1`, the Potency result is “inactive”.

As to `COc1ccc(-c2cc(C(=O)NCCCn3ccnc3)no2)cc1`, the Potency entry was “inactive”.

Regarding `CC1C(=O)N(Cc2ccccc2)c2ccccc2N1C(=O)c1ccccc1` (stereo not given), the Potency result was “inactive”.

For `CN(C(=O)c1cccc(NC(=O)Cc2ccc(NC(=O)C3CCN(C(=O)C4CCCCC4)CC3)cc2)c1)C1CCC1`, the re-replication activation was 10.8% [at 9.22 µM].

With `C[C@H](O)[C@@H]1C(=O)N2CCc3ccc(N4CCOCC4)cc3[C@@H]2C[C@@H]1N(C)C(=O)C(C)(C)C`, the re-replication activation is 0.113% [at 9.22 µM].

As to `O=c1cc(-c2ccccc2)[nH]c2cc(F)ccc12`, the Potency was 0.92 µM (active).

As for `COc1cc(C2/C(=C(\O)c3ccc4c(c3)CC(C)O4)C(=O)C(=O)N2Cc2ccco2)ccc1O` (stereo not given), the Potency was 0.517 µM (active).

On to `CNN/C(N=Cc1ccc([N+](=O)[O-])s1)=N\S(=O)(=O)c1cc(C)c(Cl)cc1SCc1ccccc1`, for which the Potency entry is “inactive”.

Regarding `CCN(CC)CCCNC(=O)c1cc2c(=O)[nH]c3ccc(C)cc3c2s1`, the Potency entry was “inactive”.

`Cc1cccc(C(=O)N[C@H](C(=O)NCc2cccs2)C(C)C)c1`: the Potency result was “inactive”.

Turning to `O=C(c1cc(=O)c2ccccc2o1)N1CCN(c2ccccc2)CC1`, the Potency entry is “inactive”.

Take `C[C@H](CO)N1C[C@H](C)[C@@H](CN(C)Cc2ccc(-c3ccccc3)cc2)Oc2ccc(NC(=O)Cn3cnnn3)cc2C1=O`: the Potency result was “inactive”.

`COc1ccc(/C=C(\C#N)c2c[nH]c3ccccc23)cc1`: the Potency was 18.4 µM (active).

In the case of `COc1cc(OC)c(C(=O)NNC(=O)c2ccc(NS(=O)(=O)c3cccs3)cc2)cc1OC`, the Potency result is “inactive”.

In the case of `O=C(NCC1CCCO1)c1cc2c([nH]c3ccccc32)c(-c2ccc(F)cc2)n1` (stereo not given), the Potency result is “inactive”.

Take `O=[N+]([O-])c1ccc(N2CCOCC2)cc1`: the Potency result is “inactive”.

On to `CCN([C@H](CO)C(C)C)S(=O)(=O)c1ccccc1Br`, for which the Potency entry was “inactive”.

With `CCOC(=O)C1CCCN(C(=O)c2ccc(C)c(S(=O)(=O)N3CCCCC3)c2)C1` (stereo not given), the Potency result was “inactive”.

Take `COC(=O)C1=C(C)NC(=O)CC1c1ccccc1OC` (stereo not given): the Potency entry is “inactive”.

Turning to `Cc1ccc(NC(=O)c2cc3ccccc3o2)cc1`, the Potency result was “inactive”.

In the case of `COc1ccc(CC(=O)N[C@@H]2c3cc(OC)c(OC)cc3C[C@H]2OCc2ccccc2)cc1`, the Potency entry is “inactive”.

In the case of `CN(C(=O)c1cccc(NC(=O)Cc2ccc([N+](=O)[O-])cc2)c1)C1CCC1`, the Potency result is “inactive”.

Regarding `CCC(C)N1C(=O)S/C(=C/c2ccc(Sc3nc4ccccc4[nH]3)o2)C1=O` (stereo not given), the Potency is 18.4 µM (active).

On to `O=C1c2ccccc2C(=O)N1Cc1cc(-c2ccccc2Cl)no1`, for which the Potency result is “inactive”.

Take `CCOc1ccc(/C=C(/C#N)c2nnc(N3CCOCC3)n2-c2ccccc2)cc1OC`: the Potency entry is “inactive”.

Regarding `CC[C@@]1(C(=O)OC)N[C@H](CN(C)C(C)=O)[C@@H]2C(=O)N(C)C(=O)[C@@H]21`, the Potency result was “inactive”.

Turning to `O=c1oc2ccccc2c(=O)c2ccccc12`, the Potency result was “inactive”.

As to `Cc1ccc(S(=O)(=O)Cc2cc(-c3ccc(Cl)cc3)no2)cc1`, the Potency entry was “inactive”.

As to `Cc1ccc(-n2[nH]c(C)c(/C=N/N3C(=O)c4cccc5cccc(c45)C3=O)c2=O)cc1`, the Potency is 16.4 µM (active).

For `O=C1NCC(c2ccccc2)(c2ccccc2)C(=O)N1`, the Potency result was “inactive”.

With `NC(=O)C1(Nc2ccc(-c3ccccc3)cc2)CCCC1`, the Potency entry is “inactive”.

Take `O=C1CN(C(=O)COC(=O)/C=C/c2ccc(F)cc2)c2ccccc2N1`: the Potency result was “inactive”.

Consider `COc1ccc(-c2cc(C(F)(F)F)nc(S(C)(=O)=O)n2)cc1OC`, for which the Potency was 4.11 µM (active).

With `COc1ccc(CCNC(=O)COC(=O)c2cc(=O)c3ccccc3o2)cc1`, the Potency entry was “inactive”.

In the case of `Nc1nonc1-n1nnc(C(=O)N/N=C/c2ccccc2O)c1CN1CCCC1`, the Potency entry is “inactive”.

For the compound `O=C(CNC(=O)c1cccnc1)N/N=C/c1cccnc1`, the Potency result was “inactive”.

For the compound `CCOC(=O)c1cccc(NS(=O)(=O)c2c(C(=O)N3CCCCCC3)c(C)n(C)c2C)c1`, the Potency entry is “inactive”.

Consider `Cc1c(NS(=O)(=O)c2cccc(C(=O)Nc3ccc(SC(F)F)cc3)c2)c(=O)n(-c2ccccc2)n1C`, for which the Potency result was “inactive”.

Take `CC(C)Sc1nc(N)nc2c1ncn2C1OC(CO)C(O)C1O` (stereo not given): the Potency entry was “inactive”.

For `NC(=O)C1(Nc2ccccc2Cl)CCCC1`, the Potency result is “inactive”.

In the case of `CC(C)(C)OC(=O)C[C@@H]1C/C=C\C[C@@H](CC(=O)N(CCO)Cc2ccccc2)C(=O)N[C@H](Cc2ccccc2)COC1=O`, the Potency result was “inactive”.

As for `CC(C)(C)S(=O)(=O)N1Cc2cc(CO)cc(CCO)c2[C@H]1CCO`, the Potency result was “inactive”.

Consider `O=C(NN1C(=O)C2C(C1=O)C1C=CC2C12CC2)c1ccccc1Cl` (stereo not given), for which the Potency result is “inactive”.

Turning to `COc1ccc(C(=O)Nc2cc(S(=O)(=O)N3CCCC3)ccc2Cl)cc1`, the Potency entry is “inactive”.

Turning to `COCCN(CCOC)S(=O)(=O)c1ccc(/C(O)=C(\C#N)c2nc3ccccc3[nH]2)cc1`, the Potency entry is “inactive”.

Take `CCC1([N+](=O)[O-])COC(c2ccc(C)cc2)OC1` (stereo not given): the Potency entry was “inactive”.

For the compound `CCN(CC)c1ccc(C(=O)N/N=C/c2ccc(N3CCOCC3)cc2)cc1`, the Potency was 18.4 µM (active).

On to `Cc1nnnn1/C(=C\c1ccccc1)C(=O)OCC(=O)N1CC2(C)CC1CC(C)(C)C2` (stereo not given), for which the Potency was 18.4 µM (active).

For the compound `CCCCC[C@@H]1C=C(C(=O)O)[C@H](c2ccc(C#N)cc2)N1S(=O)(=O)c1ccc(C)cc1`, the Potency entry is “inactive”.

`O=C(NCCc1ccc(F)cc1)c1ccc2nccnc2c1`: the Potency entry is “inactive”.

Take `CN1CN(C)c2ccc([N+](=O)[O-])c3cccc1c23`: the Potency result is “inactive”.

For the compound `C[C@]12CC[C@H](O)CC1=CCC1C2CC[C@@]2(C)C1CC[C@@H]2NC(=O)CCC(=O)O` (stereo not given in full), the Potency result is “inactive”.

For `COc1ccc(C)c(Cn2c(-c3nonc3N)nc3ccccc32)c1`, the Potency was 5.17 µM (active).

On to `Cc1cccc(-n2ncc3c(=O)[nH]c(SCC(=O)Nc4cc(C)on4)nc32)c1`, for which the Potency entry is “inactive”.

Regarding `Cn1ncc(Br)c1C(=O)NCc1cccs1`, the Potency entry was “inactive”.

Turning to `O=C(CCN1CCCCC1)N=Nc1c(O)[nH]c2ccccc12`, the Potency was 18.4 µM (active).

As for `O=C(/C=C/c1cccc(C(F)(F)F)c1)N1CCN(c2ccccn2)CC1`, the Potency is 4.61 µM (active).

With `O=C(C(Cl)Cl)N1CCN(c2ccccn2)CC1`, the Potency result is “inactive”.

In the case of `N#CC1(Nc2ccc(-c3ccc(Cl)cc3)cc2)CCCC1`, the Potency entry is “inactive”.

For the compound `Cc1cc(C(=O)OCC(=O)N2C(C)CCCC2C)c2ccccc2n1` (stereo not given), the Potency entry is “inactive”.

Turning to `CCOC(=O)C1(CCOc2ccccc2)CCN(Cc2cc(OC)c(O)cc2Cl)CC1`, the Potency entry is “inactive”.

With `Cc1cc(NC(=O)CSCC(=O)NC(C)c2ccccc2)no1` (stereo not given), the Potency result is “inactive”.

As to `NS(=O)(=O)c1ccc(CCNc2nc(C(F)(F)F)nc3ccccc23)cc1`, the Potency result is “inactive”.

In the case of `CCCC1=Nc2cc(C(=O)NCc3ccco3)ccc2Sc2ccccc21`, the Potency is 5.17 µM (active).

Turning to `NCCN1CCN2C(=O)CN(C(=O)c3ccccc3)CC12` (stereo not given), the Potency result was “inactive”.

On to `O=C(Nc1cccc(S(=O)(=O)N2CCCC2)c1)c1cncc(Br)c1`, for which the Potency entry was “inactive”.

With `O=C(Nc1cccc2ncccc12)c1ccc(-c2ccc(Cl)cc2Cl)o1`, the Potency entry was “inactive”.

For `Cc1ccc(NC(=O)NC2CCCCC2)cc1S(=O)(=O)N1CCOCC1`, the Potency result was “inactive”.

Turning to `COC(=O)c1c(NC(=O)C2CC(C)=C(C)CC2C(=O)O)sc2c1CCCCC2` (stereo not given), the Potency entry was “inactive”.

In the case of `Cc1cc(C2=NNC(=Nc3ccc(S(=O)(=O)N4CCOCC4)cc3)SC2)c(C)n1CC1CCCO1` (stereo not given), the Potency is 3.66 µM (active).

Turning to `CCCN(CC(=O)Nc1ccccc1C)C(=O)c1ccc(OCC(=O)N2CCOCC2)c(OCC)c1`, the Potency entry is “inactive”.

Take `Cc1noc(C)c1C(=O)NCCc1ccc(S(N)(=O)=O)cc1`: the Potency entry is “inactive”.

As to `CC(=O)OCC(=O)C1(O)CCC2C3CC(C)C4=CC(=O)CCC4(C)C3C(O)CC21C` (stereo not given), the Potency result was “inactive”.

For `COc1ccc(C(=O)N2CC3(C)CC2CC(C)(C)C3)cc1OC` (stereo not given), the Potency result was “inactive”.

`O=C1/C(=C\c2ccc([N+](=O)[O-])cc2)CS(=O)(=O)C/C1=C/c1ccc([N+](=O)[O-])cc1`: the Potency is 4.11 µM (active).

`Cc1c(C)n(Cc2ccc(Cl)cc2)c2ccc(C(=O)NCCCN3CCOCC3)cc12`: the Potency was 20.6 µM (active).

With `Cc1ccc(N2CCN(C3=NC(=O)/C(=C\c4cccs4)S3)CC2)cc1`, the Potency result was “inactive”.

`O=C(NCCN1CCOCC1)c1ccc2c(c1)N(Cc1ccc(Cl)cc1)CCS2`: the Potency result was “inactive”.

For the compound `CCOc1ccc(-n2c(O)c(/C=N/c3ccnn3Cc3ccncc3)c3ccccc3c2=O)cc1`, the Potency was 20.6 µM (active).

Turning to `O=C(COC(=O)c1cccc(Cl)c1)NC(=O)NCc1ccccc1`, the Potency entry is “inactive”.

Turning to `O=C(N/N=C/c1ccccc1O)C1CCCC1`, the Potency was 4.61 µM (active).

Take `CNc1nc(-c2ccccc2)cc(-c2ccccc2)n1`: the Potency entry was “inactive”.
